In PubChem BioAssay (EPA / NIEHS):
Several values for one entry are separate records, joined by “and”; a condition that tells them apart may be missing. Identical values can stand only once. More than one record can exist for a structure, and the calls need not agree. Activity calls are given as the source filed them. Rule for the calls: active = hit-call score of the fitted dose curve at least 0.9, where 1 is the maximum; inactive = score below 0.9.

Each compound was assayed on Interleukin-1 alpha (IL1a), IL1A (gene 3552) (assay: BSK_BE3C_IL1a: BioMAP Diversity Plus: BE3C Assay for Interleukin-1 alpha (IL1a) Biomarker Activity (AID 2283016)). Conditions: primary human bronchial epithelial cells; actives raise or lower the signal.
Method: BSK_BE3C is a cell-based, multiplexed-readout assay that uses bronchial epithelial cell, a human lung primary cell, with measurements taken at 24 hours after chemical dosing in a 96-well plate.BSK_BE3C_IL1a is an assay component measured in the BSK_BE3C assay. It measures IL-1a antibody related to regulation of gene expression using ELISA technology.Data from the assay component BSK_BE3C_IL1a was analyzed into 1 assay endpoint. This assay endpoint, BSK_BE3C_IL1a, was analyzed with bidirectional fitting relative to DMSO as the negative control and baseline of activity. Using a type of binding reporter, gain or loss-of-signal activity can be used to understand changes in the signaling as they relate to the gene IL1A. Furthermore, this assay endpoint can be referred to as a primary readout, because this assay has produced multiple assay endpoints where this one serves a signaling function. To generalize the intended target to other relatable targets, this assay endpoint is annotated to the cytokine intended target family, where the subfamily is interleukins.
The levels of cell surface (or secreted, indicated by the prefix "s") biomarker endpoints were measured by ELISA. Overt cytotoxicity to cells in confluent adherent cultures (all systems other than the BT system) was assessed by measuring total protein levels using sulforhodamine B (SRB) staining in parallel cultures at the time of biomarker measurements, indicated as SRB endpoints. For proliferation assays for adherent cell types, individual cell types are cultured at sub-confluence and relative cell numbers quantified by SRB staining at time points optimized for each system (48 h: 3C and CASM3C systems; 72 h: BT and HDF3CGF systems; 96 h: SAg system). SRB was performed by staining cells with 0.1% SRB after fixation with 10% TCA and reading wells at 560 nm.Viability and proliferation of PBMC (T cells) was quantified by Alamar Blue reduction for the SAg and BT systems. For PBMC viability (referred to as PBMC Cytotoxicity within the assay endpoint names), cells were plated (75,000/well in a 96-well plate) and then chemical samples added for 1 h before addition of activators, SEB and TSST-1 (20 ng/mL final concentration each). Cells were incubated for 90 h. Then, Alamar Blue (20 uL/well) (Invitrogen, Cat DAL1100) was added for 6 h, and the plates were read with a fluorescence microplate reader at 546/580 nm (excitation/emission). For PBMC proliferation, cells were plated and activated as above but incubated for only 16 h prior to addition of Alamar Blue. Plates were read after 6 h.
In the case of `O=[N+]([O-])/N=C1\NCCN1Cc1ccc(Cl)nc1`, the outcome is reported as “inactive”.
In the case of `COc1nn(CSP(=S)(OC)OC)c(=O)s1`, the outcome is reported as “inactive”.
In the case of `COC(=O)c1ccccc1S(=O)(=O)NC(=O)Nc1nc(C)nc(OC)n1`, the outcome is reported as “inactive”.
In the case of `CCC(C)Nc1c([N+](=O)[O-])cc(C(C)(C)C)cc1[N+](=O)[O-]` (stereo not given), the outcome is reported as “inactive”.
With `Oc1cc(Cl)ccc1Oc1ccc(Cl)cc1Cl` the AC50 was 32.1 µM (active) and 36.1 µM (active) and 31.2 µM (active).
For `O=C(Nc1ccccc1)Nc1cnns1`, the outcome was “inactive”.
In the case of `CCOCN(C(=O)CCl)c1c(C)cccc1CC`, the outcome is reported as “inactive”.
With `CCS(=O)(=O)c1cccnc1S(=O)(=O)NC(=O)Nc1nc(OC)cc(OC)n1` the outcome was “inactive”.
With `CCOC1Oc2ccc(OS(C)(=O)=O)cc2C1(C)C` (stereo not given) the outcome was “inactive”.
In the case of `CNC(=O)Oc1ccccc1OC(C)C`, the AC50 is reported as 5.51 µM (active).
`CCc1ccc(C(=O)NN(C(=O)c2cc(C)cc(C)c2)C(C)(C)C)cc1` was tested, and the outcome was “inactive”.
In the case of `CN1CSC(=S)N(C)C1`, the outcome is reported as “inactive”.
`COC(=O)c1ccccc1CS(=O)(=O)NC(=O)Nc1nc(OC)cc(OC)n1` was tested, and the outcome was “inactive”.
In the case of `C[C@H]1[C@H](c2ccc(Cl)cc2)SC(=O)N1C(=O)NC1CCCCC1`, the outcome is reported as “inactive”.
In the case of `N#CN`, the outcome is reported as “inactive”.
For `COP(=O)(OC)OC=C(Cl)Cl`, the outcome was “inactive”.
`Clc1ccccc1-c1nnc(-c2ccccc2Cl)nn1` was tested, and the outcome was “inactive”.
For `CC(C)(C)C(O)/C(=C\c1ccc(Cl)cc1Cl)n1cncn1` (stereo not given), the AC50 was 32.9 µM (active).
In the case of `CCC(C)(NC(=O)c1cc(Cl)c(C)c(Cl)c1)C(=O)CCl` (stereo not given), the AC50 is reported as 33.8 µM (active).
For `O=S1OCC2C(CO1)C1(Cl)C(Cl)=C(Cl)C2(Cl)C1(Cl)Cl` (stereo not given), the AC50 was 33.4 µM (active).
`CC1(C)C(C=C(Cl)Cl)C1C(=O)OC(C#N)c1ccc(F)c(Oc2ccccc2)c1` (stereo not given) was tested, and the outcome was “inactive”.
With `O=C(O)C(F)(F)C(F)(F)C(F)(F)C(F)(F)C(F)(F)C(F)(F)C(F)(F)F` the outcome was “inactive”.
`Cc1[nH]c(=O)n(C(C)(C)C)c(=O)c1Cl` was tested, and the outcome was “inactive”.
With `Cc1cc(C)nc(NC(=O)NS(=O)(=O)c2ccccc2C(=O)OC2COC2)n1` the outcome was “inactive”.
In the case of `CC(C)(C)C(O)C(Oc1ccc(Cl)cc1)n1cncn1` (stereo not given), the outcome is reported as “inactive”.
`C#CCN1C(=O)COc2cc(F)c(N3C(=O)C4=C(CCCC4)C3=O)cc21` was tested, and the outcome was “inactive”.
In the case of `COP(=S)(OC)Oc1ccc(SC)c(C)c1`, the AC50 is reported as 5.15 µM (active).
`CC[C@H](C)[C@H]1O[C@]2(C=C[C@@H]1C)C[C@@H]1C[C@@H](C/C=C(\C)[C@@H](O[C@H]3C[C@H](OC)[C@@H](O[C@H]4C[C@H](OC)[C@@H](O)[C@H](C)O4)[C@H](C)O3)[C@@H](C)/C=C/C=C3\CO[C@@H]4[C@H](O)C(C)=C[C@@H](C(=O)O1)[C@]34O)O2` (tested in a mixture with another compound) was tested, and the AC50 was 9.4 µM (active).
`CNC(=O)CSP(=S)(OC)OC` was tested, and the outcome was “inactive”.
With `Oc1ccc(Cl)cc1Cc1ccccc1` the AC50 was 33.8 µM (active) [middle of 7 runs].
For `[2H]C1([2H])[n+]2ccccc2-c2cccc[n+]2C1([2H])[2H]`, the outcome was “inactive”.
In the case of `O=C(O)COc1ccc(Cl)cc1Cl`, the outcome is reported as “inactive”.
`ClC1C(Cl)C(Cl)C(Cl)C(Cl)C1Cl` (stereo not given) was tested, and the outcome was “inactive”.
For `O=S(=O)(O)C(F)(F)C(F)(F)C(F)(F)C(F)(F)C(F)(F)C(F)(F)C(F)(F)C(F)(F)F`, the outcome was “inactive” and the AC50 was 34.1 µM (active) [middle of 4 runs].
In the case of `COP(=S)(OC)Oc1ccc([N+](=O)[O-])cc1`, the outcome is reported as “inactive”.
In the case of `CC(C)N(C(=O)COc1nnc(C(F)(F)F)s1)c1ccc(F)cc1`, the outcome is reported as “inactive”.
In the case of `N#Cc1c(Cl)c(Cl)c(Cl)c(C#N)c1Cl`, the AC50 is reported as 2.48 µM (active).
With `COc1cc(OC)nc(NC(=O)NS(=O)(=O)c2cc(NC=O)ccc2C(=O)N(C)C)n1` the outcome was “inactive”.
In the case of `CCC(C)(C)C(=O)OC1=C(c2ccc(Cl)cc2Cl)C(=O)OC12CCCCC2`, the AC50 is reported as 31 µM (active).
